Assay results: PubChem BioAssay (NCI)
Compounds without any hit were thinned out: in the full panel of roughly 83,000, 20% have a hit.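 Cells were grown in 96-well plates and exposed to the test compound at a single concentration for 48 hours; results are reported as percent growth, with values below 10 considered active.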 A number with no mark means an inactive call. The source made the active and inactive calls.

Columns and labels:
Experiment in all cases: NCI-60 one-dose screen, 48 h (100 = growth as untreated, 0 = no growth, -100 = all killed)
Conditions in all cases: 10 µM unless noted
[1] = system: SR leukemia
[2] = system: RPMI-8226 leukemia
[3] = system: OVCAR-8 ovarian
[4] = system: OVCAR-5 ovarian
[5] = system: SK-OV-3 ovarian
[6] = system: IGROV1 ovarian
[7] = system: OVCAR-3 ovarian
[8] = system: HS 578T breast
[9] = system: NCI/ADR-RES ovarian
[10] = system: T-47D breast
[11] = system: BT-549 breast
[12] = system: MDA-MB-435 melanoma
[13] = system: SW-620 colon
[14] = system: MCF7 breast
[15] = system: HCT-116 colon
[16] = system: HCC-2998 colon
[17] = system: KM12 colon

Structure (SMILES) | growth [1] | growth [2] | growth [3] | growth [4] | growth [5] | growth [6] | growth [7] | growth [8] | growth [9] | growth [10] | growth [11] | growth [12] | growth [13] | growth [14] | growth [15] | growth [16] | growth [17]
CC(C)c1ccc(/C=N/N=C(N)N)cc1 | 21.6% | 17.1% | 89.8% | 89.5% | 85.5% | 89.5% | 72.6% | 97.8% | 79.4% | 91% | 86.3% | -28.7% (active) | 36.2% | 8.1% (active) | 84.3% | 50.9% | 27.7%
CCN(CC)c1ccc2cc(C(Nc3ccc(Br)c(C(F)(F)F)c3)c3nnnn3C(C)(C)C)c(=O)oc2c1 (configuration not stated) | 98.8% | 87.1% | 91.5% | 92% | 84.7% | 106% | 104% | 79.6% | 93.8% | 64.2% | 97.3% | 99.4% | 98.7% | 73.8% | 93.5% | 106% | 102%
CCOC(=O)c1nc2c3ccccc3ccn2c1C(=O)OC | 130% | 86.9% | 100% | 89.5% | 94% | 94.3% | 106% | 105% | 102% | 76.4% | 97% | 96.5% | 100% | 97.6% | 97.5% | 91.1% | 107%
COc1ccc(-c2c(C)nn3c(NCCN4CCOCC4)cc(C)nc23)cc1OC | 79.8% | 105% | 103% | 94.3% | 101% | 117% | 103% | 79% | 99.8% | 88.2% | 93.3% | 101% | 99.4% | 95.3% | 90% | 104% | 107%
C=C(C)[C@@H]1CC[C@]2(C(=O)OC)CC[C@]3(C)[C@H](CC[C@@H]4[C@@](C)(CCc5nn[nH]n5)[C@H](C(=C)C)CC[C@]43C)[C@@H]12 | 21.7% [100 µM] | -0.796% [100 µM] (active) | 7.09% [100 µM] (active) | 5.88% [100 µM] (active) | -2.47% [100 µM] (active) | -8.32% [100 µM] (active) | -60.4% [100 µM] (active) | -31% [100 µM] (active) | -7.5% [100 µM] (active) | -5.51% [100 µM] (active) | -12.1% [100 µM] (active) | -54% [100 µM] (active) | -19.6% [100 µM] (active) | 5.06% [100 µM] (active) | -21.5% [100 µM] (active) | -53.5% [100 µM] (active) | -43.7% [100 µM] (active)
O=C(Nc1ccc(C(=O)/C=C/c2ccc(N3CCOCC3)cc2)cc1)Nc1ccc([N+](=O)[O-])cc1 | 94.1% | 77% | 92.4% | 94.4% | 90.5% | 72.5% | 93.9% | 111% | 98.5% | 72.8% | 108% | 96% | 99.7% | 76.3% | 97.3% | 109% | 89.4%
Cc1cc(C)c(S(=O)(=O)/N=c2/n(-c3ccccc3)nc3n2CCN3C2=NCCN2)c(C)c1 | 39.9% | 76% | 86.7% | 86.5% | 83.2% | 65.5% | 88.7% | 79.3% | 89.1% | 77.8% | 73.8% | 69.5% | 84.8% | 90.8% | 55.7% | 61.5% | 85.4%
C=CCc1nc2ccccc2s1 | 98.9% | 92.4% | 98% | 101% | 110% | 74.6% | 114% | 102% | 111% | 75.5% | 101% | 116% | 98.9% | 40.6% | 104% | 114% | 107%
C=C(C)[C@@H]1CC[C@]2(C)[C@H](C(=O)C=C3[C@@H]4C[C@](C)(C(=O)N5CCN(C)CC5)CC[C@]4(C)CC[C@]32C)[C@@]1(C)CCC#N | 34.7% [100 µM] | -54.5% [100 µM] (active) | -70.9% [100 µM] (active) | -75.9% [100 µM] (active) | -76.1% [100 µM] (active) | -76% [100 µM] (active) | -76.6% [100 µM] (active) | -54.8% [100 µM] (active) | -81.3% [100 µM] (active) | -40.5% [100 µM] (active) | -73.3% [100 µM] (active) | -81% [100 µM] (active) | -80% [100 µM] (active) | -71.1% [100 µM] (active) | -70.7% [100 µM] (active) | -94% [100 µM] (active) | -80.2% [100 µM] (active)
Cc1cnc(N)nc1OCC(C)(C)CNC(=O)c1cccc(-c2ccc(S(=O)(=O)Nc3ccc4c(c3)N(C(=O)C3CC3)CCC4)cc2)c1 | 79.9% | 44.6% | 62.3% | 79.4% | 68.2% | 63.4% | 68.2% | 64.4% | 105% | 20% | 78% | 50.4% | 73.9% | 43.6% | 61.3% | 72.6% | 61.8%
CSc1cccc([N+](=O)[O-])c1 | 107% | 96.8% | 107% | 101% | 97.8% | 101% | 110% | 107% | 109% | 90.1% | 104% | 100% | 108% | 108% | 100% | 108% | 113%
O=C(Nc1cccnc1)c1ccc2ccc3ccc(C(=O)Nc4cccnc4)nc3c2n1 | 42.6% | 18.7% | 22.6% | 36.9% | 47.6% | 15.4% | 23.3% | 46.4% | 79.8% | 37.2% | 34.7% | 24.9% | 11% | 28.9% | 4.76% (active) | 3.41% (active) | 5.81% (active)
CC(=O)n1cc(C=O)c2ccccc21 | 97.3% | 97.6% | 86.7% | 104% | 116% | 112% | 104% | 104% | 96.4% | 98.8% | 96.5% | 109% | 102% | 94.8% | 109% | 100% | 94%
Clc1ccc(/C=N/Nc2nc3ccccc3s2)c(Cl)c1 | 91% | 91.2% | 79.3% | 103% | 74% | 67% | 87.3% | 84.8% | 89.7% | 74.4% | 115% | 91.9% | 79.3% | – | 80.6% | 101% | 94%
